# Results from PubChem BioAssay (NCATS).
# Records with an inconclusive call do not appear. A call without a number means that no potency is given here. Activity calls are given as the source filed them. Calls follow the shape of the dose curve; as a rule, active = well fitted curve in the direction sought with a large enough effect; inconclusive = small, poorly fitted or top-dose-only effect, or another doubt; inactive = no such curve, though single readings can be large; an effect the other way counts as inactive or inconclusive.
# Columns and labels:
# [1] = target: Aldehyde dehydrogenase, mitochondrial (Homo sapiens) (UniProt P05091); assay: qHTS for Inhibitors of the Aldehyde Dehydrogenase Family (ALDH2) Primary screen (AID 2061308); also: nearly all actives have a fitted effect of over 55% in size
# [2] = target: Retinaldehyde dehydrogenase 3 (Homo sapiens) (UniProt P47895); assay: qHTS for Inhibitors of the Aldehyde Dehydrogenase Family (ALDH1A3) Primary screen (AID 2061315)
SMILES,Potency [1],Potency [2]
CCCn1c(-c2ccc(F)cc2)nc2c(NCCN(C)C)nc(C)nc21,inactive,inactive
O=C1N/C(=C\c2ccco2)C(=O)N1Cc1ccc(F)cc1,inactive,inactive
O=C(CNC(=O)c1ccc2n[nH]nc2c1)OC(C(=O)Nc1cc(C(F)(F)F)ccc1Cl)c1ccccc1 (stereo unspecified),inactive,inactive
Cc1nc(NCc2ccccc2)c2nc(-c3ccccc3)n(CCN3CCCCC3)c2n1,inactive,inactive
CC12CCC3C1C(c1c(cc(O)c(C(=O)c4ccccc4)c1O)O2)C3(C)C (stereo unspecified),inactive,inactive
O=C1OC(c2ccccc2)(c2ccccc2)N2CCN(C(=O)NCc3ccc(F)cc3)CC12 (stereo unspecified),inactive,inactive
Cc1ccc(-c2ccc(=O)n(CC(=O)N(C)C3CCCCCC3)n2)cc1,inactive,inactive
COC(=O)C1CCc2sc(NC(=O)Cc3ccccc3)c(C(=O)Nc3ccc(Cl)cc3)c21 (stereo unspecified),inactive,inactive
Cc1cc(C)nc(NC(=S)N2CCN(c3cccc(C(F)(F)F)n3)CC2)c1,inactive,inactive
COC1C=C([C@@H]2CC=C3[C@@]4(C)C(CC[C@]32C)[C@@]2(C)C=CC(=O)C(C)(C)C2C[C@H]4OC(C)=O)C(=O)O1 (stereo partly specified),inactive,inactive
O=C(Cc1ccccc1)NC(c1ccco1)c1cc(Cl)c2cccnc2c1O (stereo unspecified),inactive,inactive
CCN1CCCC1Cn1c(-c2ccccc2)nc2c(N(CCOC)CCOC)nc(C)nc21 (stereo unspecified),inactive,inactive
Cc1ccc(NS(=O)(=O)c2cc3c(cc2Cl)CCC(=O)N3)cc1Cl,inactive,inactive
O=S(=O)(c1ccc(C(F)(F)F)cc1)N1CCN(S(=O)(=O)c2ccc3c(c2)OCCO3)CC1,inactive,inactive
COC(=O)Nc1sc2c(c1C(N)=O)CCCC2,inactive,inactive
COc1cccc(-c2nnc3n2N=C(c2cc(OC)ccc2OC)CS3)c1,inactive,inactive
CC(C)CN1CCN(C(=O)COC(=O)c2ccc(S(C)(=O)=O)c([N+](=O)[O-])c2)CC1,inactive,inactive
C=CCNc1oc(-c2ccc(-c3ccccc3)cc2)nc1C#N,inactive,inactive
CCOc1ccccc1CNc1ncnc2ccc(-c3c(C)noc3C)cc12,inactive,inactive
Cc1ccc([S+](=O)([O-])n2cc(-c3ccc(-c4ccccc4)cc3)c3ccccc32)cc1,inactive,inactive
Cc1ccc(Cl)cc1NS(=O)(=O)c1cc2c(cc1Cl)CCC(=O)N2,inactive,inactive
Cc1ccccc1C(=O)n1ccc2cc(-c3nc(NC(=O)Cc4ccc5c(c4)OCO5)sc3C)ccc21,inactive,inactive
Cc1cc(N[S+](=O)([O-])c2ccc(NC(=O)Cc3ccc(F)c(C(F)(F)F)c3)cc2)no1,inactive,inactive
